Our source for the outcome and AC50 values is PubChem BioAssay (EPA / NIEHS).

Active and inactive are the calls of the source. The calls were made as follows: active = hit-call score of the fitted dose curve at least 0.9, where 1 is the maximum; inactive = score below 0.9.

Read-out in experiment [1]: Interleukin-6 (IL6), IL6 (gene 3569)
The experiment in a line: BSK_CASM3C_IL6: BioMAP Diversity Plus: CASM3C Assay for Interleukin-6 (IL6) Biomarker Activity for (AID 2283040). Particulars: primary human coronary artery smooth muscle cells; actives raise or lower the signal.

Read-out in experiment [2]: Tissue plasminogen activator (tPA), PLAT (gene 5327)
The experiment in a line: BSK_BE3C_tPA: BioMAP Diversity Plus: BE3C Assay for Tissue plasminogen activator (tPA) Biomarker Activity (AID 2283041).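 As to outcome: tPA level quantified by ELISA one day after compound addition.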 Particulars: primary human bronchial epithelial cells; actives raise or lower the signal. A digest of the protocol:
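Human primary bronchial epithelial cells were dosed with chemical and tPA biomarker levels measured by ELISA 24 hours later. Activity was fitted bidirectionally against DMSO as negative control and baseline.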

Read-out in experiment [3]: Interleukin-8 (IL8), CXCL8 (gene 3576)
The experiment can be described thus: BSK_CASM3C_IL8: BioMAP Diversity Plus: CASM3C Assay for Interleukin-8 (IL8) Biomarker Activity (AID 2283042).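 Also: IL-8 protein level quantified by ELISA.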 As to conditions: primary human coronary artery smooth muscle cells; actives raise or lower the signal.

Read-out in experiment [4]: Human Leukocyte Antigen - DR isotype (HLADR), HLA-DRA (gene 3122)
The experiment can be described thus: BSK_CASM3C_HLADR: BioMAP Diversity Plus: CASM3C Assay for Human Leukocyte Antigen - DR isotype (HLADR) Biomarker Activity (AID 2283043).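 Also: cell-surface HLA-DR protein level quantified by ELISA.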 Particulars: primary human coronary artery smooth muscle cells; actives raise or lower the signal.

Read-out in experiment [5]: Macrophage colony-stimulating factor (MCSF), CSF1 (gene 1435)
The experiment can be described thus: BSK_CASM3C_MCSF: BioMAP Diversity Plus: CASM3C Assay for Macrophage colony-stimulating factor (MCSF) Biomarker Activity (AID 2283044).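 Also: M-CSF protein amount quantified by ELISA after 24 h exposure.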 Particulars: primary human coronary artery smooth muscle cells; actives raise or lower the signal.

Read-out in experiment [6]: Low-density lipoprotein receptor (LDLR), LDLR (gene 3949)
The experiment can be described thus: BSK_CASM3C_LDLR: BioMAP Diversity Plus: CASM3C Assay for Low-density lipoprotein receptor (LDLR) Biomarker Activity (AID 2283045).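 Also: LDLR protein level on the cell surface quantified by ELISA.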 Particulars: primary human coronary artery smooth muscle cells; actives raise or lower the signal.

Read-out in experiment [7]: Monocyte Chemoattractant Protein-1 (MCP1), CCL2 (gene 6347)
The experiment in a line: BSK_CASM3C_MCP1: BioMAP Diversity Plus: CASM3C Assay for Monocyte Chemoattractant Protein-1 (MCP1) Biomarker Activity (AID 2283046).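 Also: MCP-1 level quantified by ELISA 24 h after dosing.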 As to conditions: primary human coronary artery smooth muscle cells; actives raise or lower the signal.

Experiment [8] is described as follows: BSK_CASM3C_Proliferation: Cell Proliferation Assessment in the BioMAP Diversity Plus: CASM3C Assay (AID 2283047).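 Also: sulforhodamine B total protein stain as relative cell number at 560 nm; sub-confluent cells exposed 48 h before staining; fitted both ways against DMSO so gain or loss of cell number.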 As to conditions: primary human coronary artery smooth muscle cells.
Read-out in experiment [9]: Monokine induced gamma interferon (MIG), CXCL9 (gene 4283)
The experiment can be described thus: BSK_CASM3C_MIG: BioMAP Diversity Plus: CASM3C Assay for Monokine induced gamma interferon (MIG) Biomarker Activity (AID 2283048).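 Also: MIG protein level measured by ELISA.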 Particulars: primary human coronary artery smooth muscle cells; actives raise or lower the signal.

Read-out in experiment [10]: serum amyloid A (SAA), SAA1 (gene 6288)
The experiment in a line: BSK_CASM3C_SAA: BioMAP Diversity Plus: CASM3C Assay for serum amyloid A (SAA) Biomarker Activity (AID 2283049).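 Also: SAA protein level quantified by ELISA.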 As to conditions: primary human coronary artery smooth muscle cells; actives raise or lower the signal.

Turning to `COP(=O)(OC)O/C(C)=C/C(=O)N(C)C`, the result in [1], in [2], in [3], in experiment [4], in experiment [5] and in experiment [6] was inactive. For the same molecule, the result in experiment [7], in experiment [8], in experiment [9] and in [10] was inactive.
In the case of `N#CN=C1SCCN1Cc1ccc(Cl)nc1`, the result in experiment [1], in experiment [2], in experiment [3], in experiment [4], in experiment [5] and in [6] was inactive. Also, the outcome in experiment [7], in [8], in experiment [9] and in [10] was inactive.
Turning to `CC1(C)C(C(=O)OC(C#N)c2cccc(Oc3ccccc3)c2)C1(C)C` (stereo not given), the AC50 is 30.9 µM (active) in experiment [1] and 13.2 µM (active) in experiment [8]. The outcome in [2], in experiment [3], in experiment [4], in [5], in experiment [6] and in experiment [7] was inactive. Moreover, the outcome in [9] and in [10] was inactive.
Consider `CN=C=S`, for which the result in experiment [1], in experiment [2], in experiment [3], in [4], in experiment [5] and in [6] was inactive. The result in experiment [7], in experiment [8], in [9] and in experiment [10] was inactive.
Take `CCCN(CC)CC1COC2(CCC(C(C)(C)C)CC2)O1` (stereo not given): the result in experiment [1], in experiment [2], in experiment [3], in [4], in experiment [5] and in [6] was inactive. Moreover, the outcome in experiment [7], in experiment [9] and in [10] was inactive. Also, the AC50 in experiment [8] is 7.08 µM (active).
In the case of `CCCC(=NOCC)C1=C(O)CC(CC(C)SCC)CC1=O` (stereo not given), the outcome in experiment [1], in [2], in experiment [3], in experiment [4], in [5] and in experiment [6] was inactive. For the same molecule, the outcome in experiment [7], in [8], in experiment [9] and in experiment [10] was inactive.
In the case of `CSC(=O)c1c(C(F)F)nc(C(F)(F)F)c(C(=O)SC)c1CC(C)C`, the AC50 in [1] was 3.97 µM (active). Further, the outcome in [2], in experiment [3], in experiment [4], in experiment [5], in experiment [6] and in experiment [7] was inactive. Moreover, the result in experiment [8], in experiment [9] and in experiment [10] was inactive.
As for `CCOP(=S)(OCC)Oc1nc(Cl)n(C(C)C)n1`, the result in [1], in experiment [2], in experiment [3], in [4], in experiment [5] and in experiment [6] was inactive. Also, the result in [7], in [8], in [9] and in [10] was inactive.
Consider `N#Cc1c(Cl)cccc1Cl`, for which the outcome in [1], in [2], in [3], in [4], in [5] and in [6] was inactive. The outcome in experiment [7], in experiment [8], in [9] and in [10] was inactive.
Take `O=C1C2CC=CCC2C(=O)N1SC(Cl)(Cl)Cl` (stereo not given): the AC50 in [1] was 30.9 µM (active); in experiment [2], 11.4 µM (active); in experiment [3] it was 31.7 µM (active); in [4], 13.4 µM (active); in experiment [5] it was 28.9 µM (active); in [7], 31.7 µM (active). Moreover, the AC50 in experiment [8] was 7.03 µM (active); in experiment [9], 34.9 µM (active); in experiment [10], 35 µM (active). For the same molecule, the result in experiment [6] was inactive.
For `O=c1n(Cl)c(=O)n(Cl)c(=O)n1Cl`, the result in experiment [1], in [2], in experiment [3], in experiment [4], in experiment [5] and in experiment [6] was inactive. Moreover, the result in [7], in experiment [8], in [9] and in experiment [10] was inactive.
With `CCOc1cc(C(C)(C)C)ccc1C1COC(c2c(F)cccc2F)=N1` (stereo not given), the outcome in [1], in experiment [3], in experiment [4], in experiment [5], in experiment [6] and in experiment [9] was inactive. Also, the result in experiment [10] was inactive. The AC50 in [2] is 22.1 µM (active); in experiment [7] it was 32.5 µM (active); in experiment [8] it was 33 µM (active).
With `C=C(C)CN(CC)c1c([N+](=O)[O-])cc(C(F)(F)F)cc1[N+](=O)[O-]`, the result in experiment [1], in experiment [2], in experiment [3], in experiment [4], in [5] and in [6] was inactive. Moreover, the outcome in experiment [7], in experiment [8], in experiment [9] and in experiment [10] was inactive.
As to `COc1ccc(-c2ccccc2)cc1NNC(=O)OC(C)C`, the result in experiment [1], in experiment [2], in [3], in experiment [4], in experiment [5] and in [6] was inactive. In addition, the outcome in experiment [7], in [8], in [9] and in experiment [10] was inactive.
Regarding `Cc1cnc(C2=NC(C)(C(C)C)C(=O)N2)c(C(=O)O)c1` (stereo not given), the outcome in experiment [1], in experiment [2], in experiment [3], in experiment [4], in [5] and in experiment [6] was inactive. Moreover, the result in experiment [7], in [8], in [9] and in experiment [10] was inactive.
For `COCc1cnc(C2=NC(C)(C(C)C)C(=O)N2)c(C(=O)O)c1` (stereo not given), the result in experiment [1], in experiment [2], in [3], in [4], in experiment [5] and in experiment [6] was inactive. For the same molecule, the result in experiment [7], in [8], in experiment [9] and in experiment [10] was inactive.
Turning to `Nc1cnn(-c2ccccc2)c(=O)c1Cl`, the outcome in experiment [1], in experiment [2], in experiment [3], in experiment [4], in experiment [5] and in experiment [6] was inactive. In addition, the result in [7], in experiment [8], in [9] and in [10] was inactive.
In the case of `CS(=O)(=O)c1cc(C(F)(F)F)ccc1C(=O)c1cnoc1C1CC1`, the result in [1], in experiment [2], in experiment [3], in experiment [4], in experiment [5] and in experiment [6] was inactive. The result in experiment [7], in [8], in experiment [9] and in experiment [10] was inactive.

As usually defined, the AC50 is the midpoint of the concentration-response curve, whichever way the signal moves.
